According to PubChem BioAssay AID1259415 (National Center for Advancing Translational Sciences (NCATS), 2018):
About 18,000 (4.4%) of roughly 410,000 compounds were called active. Roughly 7% stayed inconclusive and do not appear here. This is one part of a sample in which actives are shown more often than they occur. A number with no mark means an inactive call. Rule as the data show it: active = activity change below about -60%; inconclusive = no clear call, values can overlap the other calls; inactive = above about -39%.

Experiment: qHTS Assay for inhibitors of the human cytomegalovirus (HCMV)
Details: HFF cells, HCMV-luciferase reporter, 72 h; at 57.5 µM; active compounds read low
Summary of the method: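 Cell-based, HFFs, 1000 cells/well, 16 h 37C; cpds in DMSO + HCMV-luc, MOI 1 PFU/cell; 72 h 37C; OneGlo luminescence after 5 min RT; norm. to buffer vs Salinomycin 10uM.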
% is scaled to controls: 0 for no effect and ±100 for the full control effect.

Row | SMILES | activity change, negative = inhibition
1 | COC(=O)C1CCN(C(=O)c2ccc3oc(Cc4ccc(Cl)cc4)nc3c2)CC1 | 8.67%
2 | CCn1c(SCC(=O)N/N=C/c2ccccc2OCC(=O)O)nnc1-c1ccc(C(C)(C)C)cc1 | 0%
3 | CN=c1scc(-c2cc(OC)ccc2OC)n1/N=C/c1c(C)[nH]c2ccccc12 | -85.5% (active)
4 | O=C(Cn1nc(C(F)(F)F)c2c1CCC2)NCc1ccc(F)cc1 | -0.659%
5 | COc1ccc2c(CNCCc3ccccc3C)c(C(=O)O)n(Cc3ccccc3C)c2c1 | -9.03%
6 | Cc1ccc(F)cc1NC(=O)CCSc1nc(-c2ccco2)cc(C(F)(F)F)n1 | -17%
7 | Cn1nc(-c2ccccc2)c(-c2ccccc2)c(C(=O)Nc2ccc(S(N)(=O)=O)cc2)c1=O | 6.63%
8 | COc1ccccc1NC(=O)C(=O)c1cc(C)n(-c2ccccc2F)c1C | -34.6%
9 | O=[N+]([O-])c1cccc(/C([O-])=C(/C(=S)Nc2ccccc2F)[n+]2ccccc2)c1 | 18%
10 | Fc1ccccc1CCNc1nnnn1-c1ccccc1 | -28.9%
11 | CCc1ccc(NC(=O)c2cc(S(=O)(=O)NC3CCCCCC3)ccc2F)cc1 | -39.6%
12 | Cc1cccnc1C(NC(=O)C1CCN(Cc2ccc(Cl)c(Cl)c2)CC1)c1ccc(Cl)cc1 (centres undefined) | -88.1% (active)
13 | CN(Cc1cccnc1)C(=O)c1cc(COc2ccc3ncccc3c2)on1 | -81.6% (active)
14 | O=C(c1ccc(N2CCCC2=O)cc1)N1CCN(c2ccc(C(F)(F)F)cc2[N+](=O)[O-])CC1 | -85.8% (active)
15 | O=[N+]([O-])c1cc([N+](=O)[O-])c2cccnc2c1O | -19.7%
16 | NS(=O)(=O)c1ccc(CCNC(=O)CCCCCn2c(=O)[nH]c3ccccc3c2=O)cc1 | 34%
17 | COc1cc2nc(NCC(C)c3ccccc3)n3nc(-c4ccccc4)nc3c2cc1OC (centres undefined) | 5.32%
18 | Cc1cccc(N2CCN(C(=O)c3cccc(S(=O)(=O)N4CCc5ccccc5C4)c3)CC2C)c1 (centres undefined) | -62.2% (active)
19 | CC1(c2cccc([N+](=O)[O-])c2)CC(C)(C)N(C(=O)c2ccccc2)c2ccccc21 (centres undefined) | -23.1%
20 | CCOC(=O)c1scc(-c2ccccc2)c1S(=O)(=O)Nc1ccccc1F | -9.83%
21 | CCC(C)c1ccccc1NC(=O)CN(C)CC(=O)Nc1ccccc1SC (centres undefined) | -37.9%
22 | Cc1ccc(-c2nn3c(=O)cc(CN4CCN(S(=O)(=O)c5ccc(Cl)cc5)CC4)nc3s2)cc1 | -1.44%

Row | SMILES | activity change, negative = inhibition
23 | CCCNC(=O)c1ccc(N2CCC3(CC2)CC(c2cccc(Br)c2)=NO3)c(NC(=O)c2ccco2)c1 | -2.24%
24 | Cc1ccc(OCCOCCOc2ccc(Br)cc2/C=N\NC(=O)c2ccncc2)cc1 | -1.54%
25 | CCCN(CCC)C(=O)Cn1c(=O)n(-c2ccc(Cl)cc2)c(=O)c2c3c(sc21)CCCCC3 | 7.98%
26 | COC(=O)c1c(NC(=O)CN2CCN(S(=O)(=O)c3ccccc3[N+](=O)[O-])CC2)sc2c1CCC(C)C2 (centres undefined) | -60.3% (active)
27 | CCOc1ccc(NC(=O)c2c(NCc3cccc(OC)c3OC)sc3c2CCC3)cc1 | 13%
28 | Cc1ccc(-c2onc(C)c2C)cc1S(=O)(=O)Nc1ccccn1 | 52.8%
29 | Cc1cc(C)c(NC(=O)CSc2nc3ccncc3[nH]2)c(C)c1 | -3.75%
30 | COc1ccccc1C1CCN(C(=S)Nc2ccc(Br)cc2)CC1 | 2.47%
31 | COc1ccccc1CCNS(=O)(=O)c1cn(C)nc1C | -2.46%
32 | O=C(COc1ccccc1F)Nc1ccc(C(=O)OCc2cc(=O)n3nc(C4CC4)sc3n2)cc1 | 10.3%
33 | CC(=O)c1nn(-c2ccc(OC(F)(F)F)cc2)nc1Nc1ccccc1 | -19.8%
34 | CCCOc1ccccc1C1CC(=O)Nc2cc3c(cc21)OCO3 (centres undefined) | -61.8% (active)
35 | COc1ccc(-c2nc3ccc(C(=O)NCc4ccc(C)cc4)cc3nc2-c2ccc(OC)cc2)cc1 | 13.2%
36 | CC(=O)N1CCc2cc(S(=O)(=O)Nc3ccccc3N3CCN(C)CC3)ccc21 | -37.8%
37 | O=c1o[nH]c(-c2ccccc2)c1N=Nc1c(F)cccc1Cl | -12.9%
38 | Cc1ccc(NC(=O)Cn2c(=O)n(-c3ccccc3)c(=O)c3c4c(sc32)CCCC4)cc1 | 2.61%
39 | O=c1c2ccccc2nc2n1C(CSCc1ccccc1)CS2 (centres undefined) | -74.9% (active)
40 | Cc1nnc(SCC(=O)Nc2cccc(N)c2)n1-c1ccccc1 | 5.74%
41 | CCN(CC)S(=O)(=O)c1ccc(C(=O)N=c2sc3cccc(OC)c3n2C)cc1 | -2.8%
42 | CC(C)c1ccc(Nc2ncccc2C#N)cc1 | 52.9%
43 | Cn1c(=O)c2c(nc(N3CCCCCC3)n2CC(O)COc2ccc(Cl)cc2)n(C)c1=O (centres undefined) | 16.7%
44 | CCc1cccc(CC)c1NC(=O)Cn1c(=O)c(-c2cc(C)ccc2NC(C)=O)nc2ccccc21 | -4.17%
